Assay results reported in PubChem BioAssay.
Active and inactive are the calls of the source.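 The calls were made as follows, unless noted: active = inhibition at or above 50% at 10 µM; inactive = inhibition below 50%.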

Columns and labels:
[1] = inhibitors of TNFa-induced NFkB p65 translocation, primary screen, imaging, HUVEC, MLSMR starter and 10KST1 sets (AID 438;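 active = inhibition above 20% together with a positive visual image hit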;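 also: compound added about 3h40 before a 20 min TNFalpha stimulation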;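 as to inhibition: signal is the nuclear over cytoplasmic p65 intensity ratio per well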); conditions: HUVEC TNFa-induced p65 nuclear translocation; cell count: measured here: nuclei count (cytotoxicity indicator), at 2.08 µM; inhibition: at 2 µM, stronger effect = higher value, 0% TNFa-plus-vehicle, 100% no-TNFa wells
[2] = inhibitors of mutant huntingtin aggregation, primary screen, imaging, exon1htt(103Q)mCFP cells, high-content imaging (AID 483;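 active = visual image review flags a hit and inhibition of aggregation exceeds 20%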;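 also: compound exposure lasted 3 days before fixation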;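 as to nuclei count: percent of the per-plate median nuclei count of sample wells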); conditions: exon1htt(103Q)mCFP cell line, aggregate imaging, at 2 µM; inhibition of aggregation: stronger effect = higher value; nuclei count: measured here: cell count, toxicity
[3] = inhibitors of E-selectin induction by TNFa, primary screen, imaging, HUVEC, immunofluorescence, MLSMR starter and 10KST1 sets (AID 487;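 active = visually confirmed hit in the image check and inhibition above 20%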;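 as to inhibition: signal is fraction of cell area covered by stained E-selectin grains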;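 as to nuclei count: 100% = median nuclei count of all wells on the same plate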); conditions: HUVEC TNFalpha-induced E-selectin immunofluorescence imaging, at 2 µM; inhibition: stronger effect = higher value; nuclei count: measured here: cell number, toxicity
[4] = target: Voltage-gated potassium channel subunit beta-2 (Rattus norvegicus) (UniProt P62483); assay: KvBeta enzyme negative modulators, primary screen, biochemical, NADPH fluorescence (AID 622;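 active = fluorescence slope higher than the sample average by over 3 SD, cut at about -0.22 in these data, passing the limit was not always enough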;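 also: slope of raw intensity against log time taken from 70 to 1610 s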); conditions: recombinant KvBeta, 4-cyanobenzaldehyde reduction, at 10 µM, stronger effect = higher value
Sequence of Voltage-gated potassium channel subunit beta-2 (Rattus norvegicus) (P62483 whole entry, looked up): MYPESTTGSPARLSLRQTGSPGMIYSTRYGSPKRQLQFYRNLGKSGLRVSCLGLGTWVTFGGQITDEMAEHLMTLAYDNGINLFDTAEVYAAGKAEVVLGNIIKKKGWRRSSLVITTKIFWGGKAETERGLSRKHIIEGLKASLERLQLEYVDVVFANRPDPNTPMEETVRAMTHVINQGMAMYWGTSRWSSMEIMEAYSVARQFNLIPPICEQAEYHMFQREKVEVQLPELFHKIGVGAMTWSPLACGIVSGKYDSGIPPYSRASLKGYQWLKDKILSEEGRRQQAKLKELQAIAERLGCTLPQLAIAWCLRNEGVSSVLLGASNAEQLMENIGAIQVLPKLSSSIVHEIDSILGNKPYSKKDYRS

[5] = target: Voltage-gated potassium channel subunit beta-2 (Rattus norvegicus) (UniProt P62483); assay: KvBeta positive modulators, primary screen, biochemical, NADPH fluorescence (AID 623;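 active = NADPH fluorescence slope more negative than the mean of all samples by about 3 SD, 99.7% confidence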;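 also: fluorescence intensity change per second fitted from 20 to 320 s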); conditions: Recombinant KvBeta, NADPH fluorescence decrease slope, 10 min; at 10 µM; stronger effect = lower value
[6] = target: Alpha-2C adrenergic receptor (Homo sapiens) (UniProt P18825); assay: modulators of alpha2C/GIRK thallium flux, primary screen, cell-based, HEK293 alpha2C/GIRK1/2 (AID 624;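 active = fluorescence slope after compound addition differing from the mean of all screened samples at 99.7% confidence, in either direction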;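 also: slope of fluorescence ratio to pre-addition baseline per second over 15 to 24 s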); conditions: thallium flux BTC fluorescence, at 10 µM, actives lie on both sides
Sequence of Alpha-2C adrenergic receptor (Homo sapiens) (P18825 whole entry, looked up): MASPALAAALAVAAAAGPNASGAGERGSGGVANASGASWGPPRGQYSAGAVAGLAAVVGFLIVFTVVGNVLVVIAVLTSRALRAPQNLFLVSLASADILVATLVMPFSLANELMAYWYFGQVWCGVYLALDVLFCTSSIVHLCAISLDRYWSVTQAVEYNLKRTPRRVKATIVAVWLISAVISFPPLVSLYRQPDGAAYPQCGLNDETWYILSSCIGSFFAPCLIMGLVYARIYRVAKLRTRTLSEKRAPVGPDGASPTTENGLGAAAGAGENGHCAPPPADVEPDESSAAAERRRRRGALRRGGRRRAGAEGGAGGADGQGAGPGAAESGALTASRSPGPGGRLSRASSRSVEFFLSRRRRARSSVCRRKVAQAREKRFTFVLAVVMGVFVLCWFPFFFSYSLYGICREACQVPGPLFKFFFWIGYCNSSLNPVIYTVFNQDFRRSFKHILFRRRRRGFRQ

[7] = inhibitors of Sendai virus-induced IRF3 signaling, primary screen, TLR/RLR signaling modifier project, cell-based, Sendai virus stimulus, luciferase, 10K MLSCN set (AID 602276); conditions: HEK293 RL24 IRF3 luciferase reporter, at 10 µM, stronger effect = higher value;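 also: firefly luciferase from ISG56 promoter only with Renilla not read in this screen; 0% = Sendai virus plus DMSO and 100% = medium plus DMSO without virus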
[8] = inhibitors of poly I:C-induced TLR3 signaling, primary screen, cell-based, poly I:C stimulus, luciferase, 10K MLSCN set (AID 602277;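 active = inhibition of the reporter signal at or above 50%; inactive = inhibition below 50%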); conditions: HEK293-TLR3 RL24 IRF3 luciferase reporter, at 10 µM, stronger effect = higher value

Compound	cell count [1]	inhibition [1]	inhibition of aggregation [2]	nuclei count [2]	inhibition [3]	nuclei count [3]	fluorescence slope [4]	NADPH fluorescence slope [5]	slope [6]	inhibition [7]	inhibition [8]
CCN(CC)S(=O)(=O)c1ccc(F)c(C(=O)NCCC(C)C)c1	497	-22% (inactive)	37.4% (inactive)	79.2%	-22.3% (inactive)	99.2%	-0.353 (inactive)	-1.6e-05 (inactive)	0.00438 (inactive)	-18.3% (inactive)	-20.2% (inactive)
CCN(Cc1ccccc1)C(c1ccncc1)c1nnnn1C(C)(C)C (stereo not given)	618	11.6% (inactive)	-32% (inactive)	122%	-42.3% (inactive)	116%	-0.606 (inactive)	-3.2e-05 (inactive)	0.0048 (inactive)	17.8% (inactive)	21.6% (inactive)
Cc1ccc(S(=O)(=O)N(CCO)c2cc3c(s2)CCCC3)cc1	689	-0.8% (inactive)	20.5% (inactive)	73.1%	-151% (inactive)	117%	-0.404 (inactive)	-2.1e-05 (inactive)	0.00447 (inactive)	9.96% (inactive)	21.8% (inactive)
CC(=O)Nc1ccc(NS(=O)(=O)C(F)(F)F)cc1	417	2% (inactive)	8% (inactive)	104%	-96% (inactive)	127%	-0.353 (inactive)	-0.000109 (inactive)	0.00651 (inactive)	3.92% (inactive)	21.1% (inactive)
CC(=O)N1CCN(S(=O)(=O)c2cccc(C(=O)Nc3ccc4c(c3)CCC4)c2)CC1	442	10.5% (inactive)	-6.6% (inactive)	118%	-54.2% (inactive)	111%	-0.385 (inactive)	-4e-05 (inactive)	0.00306 (inactive)	9.87% (inactive)	1.5% (inactive)
CCS(=O)(=O)c1nc2ccccc2n1Cc1ccccc1Cl	689	-1.1% (inactive)	-10.2% (inactive)	115%	-31.4% (inactive)	109%	-0.542 (inactive)	-5.8e-06 (inactive)	0.0072 (inactive)	-0.827% (inactive)	18.9% (inactive)
O=C(CN(Cc1ccc2c(c1)OCO2)C(=O)CNS(=O)(=O)c1ccccc1)NCc1ccco1	869	9% (inactive)	-9.2% (inactive)	108%	-3.6% (inactive)	98.7%	-0.356 (inactive)	8e-07 (inactive)	0.00553 (inactive)	15.7% (inactive)	36.2% (inactive)
Cc1nn(C)cc1NC(=O)CCSc1nc(-c2ccco2)cc(C(F)(F)F)n1	452	-13.9% (inactive)	-12.3% (inactive)	107%	35.1% (inactive)	106%	-0.615 (inactive)	-1.6e-06 (inactive)	0.00399 (inactive)	-8.54% (inactive)	-43.3% (inactive)
Cc1c2cnn(CC(=O)N3CCN(c4ncccn4)CC3)c(=O)c2c(C)n1Cc1ccc(F)cc1	405	-9.2% (inactive)	4.7% (inactive)	99.5%	-130% (inactive)	118%	-0.371 (inactive)	-3.3e-05 (inactive)	0.00444 (inactive)	-14.2% (inactive)	-8.56% (inactive)
COc1ccc(C(CC(=O)O)NC(=O)c2ccccc2)cc1OC (stereo not given)	317	-1.6% (inactive)	-6.3% (inactive)	116%	-9% (inactive)	106%	-0.311 (inactive)	1e-05 (inactive)	0.00391 (inactive)	9.8% (inactive)	28.8% (inactive)
Cc1cccc(C)c1OCc1nnc(SCC(=O)Nc2ccccc2F)o1	592	-12% (inactive)	21.8% (inactive)	67.2%	4% (inactive)	109%	-0.558 (inactive)	-3e-05 (inactive)	0.00659 (inactive)	16.4% (inactive)	25.4% (inactive)
O=C(CN1C(=O)C2C3C=CC(C3)C2C1=O)NCc1ccc2c(c1)OCO2 (stereo not given)	421	7.5% (inactive)	8.3% (inactive)	102%	-109% (inactive)	104%	-0.601 (inactive)	1.2e-05 (inactive)	0.00636 (inactive)	-4.21% (inactive)	6.98% (inactive)
COC(=O)Nc1ccccc1C(=O)N1CCCCC1	403	9.9% (inactive)	4% (inactive)	120%	-25.5% (inactive)	112%	-0.597 (inactive)	-8.5e-07 (inactive)	0.00473 (inactive)	6.49% (inactive)	13.9% (inactive)
O=C(Cn1c(-c2cncs2)nc2ccccc21)NC1CCCC1	700	-12.4% (inactive)	0% (inactive)	114%	-9.6% (inactive)	109%	-0.31 (inactive)	-4.5e-05 (inactive)	0.00471 (inactive)	0.467% (inactive)	16.2% (inactive)
CCCCCCOC(=O)C(C#N)c1nc2ccccc2nc1N1CCCCC1 (stereo not given)	513	5.7% (inactive)	6.3% (inactive)	89.3%	-28.3% (inactive)	137%	-0.393 (inactive)	3.7e-05 (inactive)	0.00357 (inactive)	6.89% (inactive)	23.9% (inactive)
Cc1cccc(NC(=O)C2CCCN(C(=O)Nc3ccccc3)C2)c1C (stereo not given)	599	-28.6% (inactive)	-9.1% (inactive)	87.8%	-9.2% (inactive)	85.7%	-0.573 (inactive)	4.6e-05 (inactive)	0.00746 (inactive)	4% (inactive)	-12% (inactive)
COc1cc(-n2nc(C)c3c2OC(N)=C(C#N)C3c2ccccc2)c(Cl)c(Br)c1O (stereo not given)	490	-1.6% (inactive)	2.1% (inactive)	71.4%	-8.7% (inactive)	108%	-0.397 (inactive)	-3.5e-05 (inactive)	0.00309 (inactive)	18.2% (inactive)	14.7% (inactive)
Cc1ccc(S(=O)(=O)N2CCOCC2)cc1C(=O)Nc1nc(-c2cccnc2)cs1	294	10.3% (inactive)	-1.2% (inactive)	99.3%	-22.3% (inactive)	100%	-0.527 (inactive)	2.5e-05 (inactive)	0.00585 (inactive)	7.72% (inactive)	15.3% (inactive)
Cc1ccc(C2C(C(=O)c3sc(C)nc3C)=C(O)C(=O)N2CCN(C)C)o1 (stereo not given)	387	-7.6% (inactive)	-12.7% (inactive)	107%	-161% (inactive)	127%	-0.351 (inactive)	-4.5e-05 (inactive)	0.00504 (inactive)	7.21% (inactive)	6.57% (inactive)
O=C1CC(N2CCN(c3ccc(Cl)c(Cl)c3)CC2)C(=O)N1 (stereo not given)	361	0.7% (inactive)	-7.2% (inactive)	87.1%	25.6% (inactive)	98.6%	-0.466 (inactive)	-4.7e-05 (inactive)	0.00625 (inactive)	-2.47% (inactive)	20.7% (inactive)
